Measured values reported in the supplement of paper PMC11732987, “Enantioselective OTUD7B fragment discovery through chemoproteomics screening and high-throughput optimisation” (Communications Chemistry, 2025).

Legend:
Experiment in all cases: log2 ratio of Biotin-Ahx-Ub-VS probe labelling (fragment/DMSO); higher = less target engagement (more negative = stronger competition), active = hit call of the paper (q ≤ 0.05, log2 ratio ≤ -1)
Settings in all cases: compound concentration: 200 uM; treatment time: 3 h
USP19 = molecular target: T1, USP19 (UniProt O94966)
T1 sequence (whole entry): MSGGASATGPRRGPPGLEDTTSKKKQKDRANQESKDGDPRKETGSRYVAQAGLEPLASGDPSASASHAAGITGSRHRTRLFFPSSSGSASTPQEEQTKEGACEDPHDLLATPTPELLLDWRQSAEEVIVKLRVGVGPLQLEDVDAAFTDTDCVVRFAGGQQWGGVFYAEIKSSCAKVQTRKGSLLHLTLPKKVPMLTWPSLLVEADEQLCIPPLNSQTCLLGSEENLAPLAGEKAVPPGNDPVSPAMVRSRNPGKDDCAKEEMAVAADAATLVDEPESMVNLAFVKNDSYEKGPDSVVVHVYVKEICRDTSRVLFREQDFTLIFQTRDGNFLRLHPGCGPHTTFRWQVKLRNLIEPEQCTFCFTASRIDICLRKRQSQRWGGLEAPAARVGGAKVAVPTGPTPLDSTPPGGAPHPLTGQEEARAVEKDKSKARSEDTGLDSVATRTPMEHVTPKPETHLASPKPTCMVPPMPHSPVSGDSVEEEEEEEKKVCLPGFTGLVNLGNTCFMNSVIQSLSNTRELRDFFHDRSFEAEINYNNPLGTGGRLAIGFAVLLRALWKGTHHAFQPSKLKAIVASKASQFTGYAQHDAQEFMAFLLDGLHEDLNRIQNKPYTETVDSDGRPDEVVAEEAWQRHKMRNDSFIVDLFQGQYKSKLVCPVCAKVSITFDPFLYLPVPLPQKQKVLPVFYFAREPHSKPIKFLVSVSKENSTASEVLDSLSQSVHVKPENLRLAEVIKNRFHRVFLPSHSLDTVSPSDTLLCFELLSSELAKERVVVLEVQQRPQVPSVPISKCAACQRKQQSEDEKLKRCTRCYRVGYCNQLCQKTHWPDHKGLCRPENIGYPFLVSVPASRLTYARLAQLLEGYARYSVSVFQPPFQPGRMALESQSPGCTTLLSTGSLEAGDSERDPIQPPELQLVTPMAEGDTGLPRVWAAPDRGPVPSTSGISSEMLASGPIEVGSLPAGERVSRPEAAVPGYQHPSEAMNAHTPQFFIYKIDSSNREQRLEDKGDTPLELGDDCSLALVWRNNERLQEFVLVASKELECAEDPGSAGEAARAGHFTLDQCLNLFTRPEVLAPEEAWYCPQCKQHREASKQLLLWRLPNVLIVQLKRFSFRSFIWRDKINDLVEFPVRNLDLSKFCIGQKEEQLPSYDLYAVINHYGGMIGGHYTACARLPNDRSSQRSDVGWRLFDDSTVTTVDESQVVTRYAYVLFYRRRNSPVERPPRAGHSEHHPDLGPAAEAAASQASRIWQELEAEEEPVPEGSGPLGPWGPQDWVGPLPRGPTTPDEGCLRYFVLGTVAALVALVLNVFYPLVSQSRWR
Procedure, shortened: (§1)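 Labelled DUBs from HEK293T lysate were NeutrAvidin-enriched, digested with LysC and trypsin, and run by diaPASEF LC-MS/MS. Before that, each 495 µg sample in Tris/CHAPS/IGEPAL buffer with protease inhibitors was treated in triplicate with fragment at 200 µM or vehicle for 3 h, then with Biotin-Ahx-Ub-VS at 0.5 µM final for 1 h. Values are average log2 ratios of fragment over vehicle by unpaired t-test, based on global-median-normalised Spectronaut label-free quantities from proteins with ≥2 unique peptides.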

USP22 = molecular target: T2, USP22 (UniProt Q9UPT9)
T2 sequence (whole entry): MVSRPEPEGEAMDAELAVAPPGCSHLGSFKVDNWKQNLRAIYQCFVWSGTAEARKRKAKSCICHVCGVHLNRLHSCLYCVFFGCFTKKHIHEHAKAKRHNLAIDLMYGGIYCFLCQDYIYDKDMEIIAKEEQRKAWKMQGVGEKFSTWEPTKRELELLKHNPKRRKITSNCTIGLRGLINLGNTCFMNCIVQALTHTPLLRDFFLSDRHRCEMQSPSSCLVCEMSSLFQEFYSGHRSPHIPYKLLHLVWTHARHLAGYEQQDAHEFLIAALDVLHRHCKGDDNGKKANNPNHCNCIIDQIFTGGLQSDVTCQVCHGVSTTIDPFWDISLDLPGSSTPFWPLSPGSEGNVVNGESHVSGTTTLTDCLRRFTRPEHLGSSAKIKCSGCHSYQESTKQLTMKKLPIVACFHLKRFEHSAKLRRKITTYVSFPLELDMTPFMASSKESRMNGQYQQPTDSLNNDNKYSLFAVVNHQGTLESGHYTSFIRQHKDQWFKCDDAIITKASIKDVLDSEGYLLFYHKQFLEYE
Procedure, shortened: as §1

USP24 = USP24 (UniProt Q9UPU5)
Procedure, shortened: as §1

USP25 = molecular target: T3, USP25 (UniProt Q9UHP3)
T3 sequence (whole entry): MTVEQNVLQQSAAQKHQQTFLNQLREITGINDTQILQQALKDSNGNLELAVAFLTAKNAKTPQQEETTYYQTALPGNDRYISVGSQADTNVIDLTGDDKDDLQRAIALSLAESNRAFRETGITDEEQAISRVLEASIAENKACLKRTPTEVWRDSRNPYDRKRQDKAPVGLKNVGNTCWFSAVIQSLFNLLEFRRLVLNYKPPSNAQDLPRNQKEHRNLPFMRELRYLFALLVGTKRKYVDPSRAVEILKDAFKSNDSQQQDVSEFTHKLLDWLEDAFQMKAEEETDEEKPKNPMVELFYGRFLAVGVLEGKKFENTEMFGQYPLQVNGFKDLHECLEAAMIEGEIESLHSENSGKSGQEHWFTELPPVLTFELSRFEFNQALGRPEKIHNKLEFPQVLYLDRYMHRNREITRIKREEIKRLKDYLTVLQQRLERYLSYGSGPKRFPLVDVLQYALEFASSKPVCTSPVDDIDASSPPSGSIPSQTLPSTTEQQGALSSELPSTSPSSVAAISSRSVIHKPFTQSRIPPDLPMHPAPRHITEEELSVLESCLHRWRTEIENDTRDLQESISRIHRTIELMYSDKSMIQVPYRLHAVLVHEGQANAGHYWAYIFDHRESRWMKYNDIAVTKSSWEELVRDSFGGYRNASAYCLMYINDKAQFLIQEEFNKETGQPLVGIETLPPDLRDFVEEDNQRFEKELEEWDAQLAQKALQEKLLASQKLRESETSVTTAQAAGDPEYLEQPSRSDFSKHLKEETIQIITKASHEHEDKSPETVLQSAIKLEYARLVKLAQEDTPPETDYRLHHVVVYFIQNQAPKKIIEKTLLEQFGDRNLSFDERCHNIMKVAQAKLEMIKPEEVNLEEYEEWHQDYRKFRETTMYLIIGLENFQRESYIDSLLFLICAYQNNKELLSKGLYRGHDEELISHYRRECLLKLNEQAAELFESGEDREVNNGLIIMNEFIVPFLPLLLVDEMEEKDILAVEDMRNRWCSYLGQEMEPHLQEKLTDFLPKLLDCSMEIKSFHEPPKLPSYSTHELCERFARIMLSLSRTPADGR
Procedure, shortened: as §1

USP28 = molecular target: T4, USP28 (UniProt Q96RU2)
T4 sequence (whole entry): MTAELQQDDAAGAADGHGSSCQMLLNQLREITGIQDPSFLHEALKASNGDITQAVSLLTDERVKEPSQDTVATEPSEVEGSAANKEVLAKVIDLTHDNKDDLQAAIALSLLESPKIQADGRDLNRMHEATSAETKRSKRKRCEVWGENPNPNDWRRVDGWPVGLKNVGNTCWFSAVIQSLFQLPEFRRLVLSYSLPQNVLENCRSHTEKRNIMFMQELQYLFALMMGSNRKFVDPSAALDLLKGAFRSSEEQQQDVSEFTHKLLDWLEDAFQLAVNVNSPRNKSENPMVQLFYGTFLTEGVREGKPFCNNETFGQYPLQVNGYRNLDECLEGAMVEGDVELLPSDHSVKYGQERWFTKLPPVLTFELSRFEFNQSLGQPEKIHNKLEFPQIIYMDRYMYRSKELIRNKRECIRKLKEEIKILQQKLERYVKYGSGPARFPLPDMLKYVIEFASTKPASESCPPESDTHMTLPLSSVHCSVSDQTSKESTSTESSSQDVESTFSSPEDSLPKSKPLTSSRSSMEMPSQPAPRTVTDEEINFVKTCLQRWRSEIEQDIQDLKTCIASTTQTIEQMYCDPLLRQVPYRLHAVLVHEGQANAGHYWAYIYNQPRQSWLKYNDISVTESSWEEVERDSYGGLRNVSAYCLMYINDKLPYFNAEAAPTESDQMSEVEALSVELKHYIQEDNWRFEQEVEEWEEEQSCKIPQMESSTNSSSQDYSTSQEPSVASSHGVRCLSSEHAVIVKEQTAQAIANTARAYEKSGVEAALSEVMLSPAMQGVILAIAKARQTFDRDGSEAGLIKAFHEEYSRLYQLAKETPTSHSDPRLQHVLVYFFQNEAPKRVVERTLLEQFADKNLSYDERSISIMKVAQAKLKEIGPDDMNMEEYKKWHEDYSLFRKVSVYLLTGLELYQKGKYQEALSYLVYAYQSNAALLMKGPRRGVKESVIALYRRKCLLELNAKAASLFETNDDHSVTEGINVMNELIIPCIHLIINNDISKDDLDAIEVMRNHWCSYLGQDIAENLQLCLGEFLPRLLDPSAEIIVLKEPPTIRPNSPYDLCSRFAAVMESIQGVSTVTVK
Procedure, shortened: as §1

Measured: log2 ratio of Biotin-Ahx-Ub-VS probe labelling

USP24, sequence (Q9UPU5 whole entry): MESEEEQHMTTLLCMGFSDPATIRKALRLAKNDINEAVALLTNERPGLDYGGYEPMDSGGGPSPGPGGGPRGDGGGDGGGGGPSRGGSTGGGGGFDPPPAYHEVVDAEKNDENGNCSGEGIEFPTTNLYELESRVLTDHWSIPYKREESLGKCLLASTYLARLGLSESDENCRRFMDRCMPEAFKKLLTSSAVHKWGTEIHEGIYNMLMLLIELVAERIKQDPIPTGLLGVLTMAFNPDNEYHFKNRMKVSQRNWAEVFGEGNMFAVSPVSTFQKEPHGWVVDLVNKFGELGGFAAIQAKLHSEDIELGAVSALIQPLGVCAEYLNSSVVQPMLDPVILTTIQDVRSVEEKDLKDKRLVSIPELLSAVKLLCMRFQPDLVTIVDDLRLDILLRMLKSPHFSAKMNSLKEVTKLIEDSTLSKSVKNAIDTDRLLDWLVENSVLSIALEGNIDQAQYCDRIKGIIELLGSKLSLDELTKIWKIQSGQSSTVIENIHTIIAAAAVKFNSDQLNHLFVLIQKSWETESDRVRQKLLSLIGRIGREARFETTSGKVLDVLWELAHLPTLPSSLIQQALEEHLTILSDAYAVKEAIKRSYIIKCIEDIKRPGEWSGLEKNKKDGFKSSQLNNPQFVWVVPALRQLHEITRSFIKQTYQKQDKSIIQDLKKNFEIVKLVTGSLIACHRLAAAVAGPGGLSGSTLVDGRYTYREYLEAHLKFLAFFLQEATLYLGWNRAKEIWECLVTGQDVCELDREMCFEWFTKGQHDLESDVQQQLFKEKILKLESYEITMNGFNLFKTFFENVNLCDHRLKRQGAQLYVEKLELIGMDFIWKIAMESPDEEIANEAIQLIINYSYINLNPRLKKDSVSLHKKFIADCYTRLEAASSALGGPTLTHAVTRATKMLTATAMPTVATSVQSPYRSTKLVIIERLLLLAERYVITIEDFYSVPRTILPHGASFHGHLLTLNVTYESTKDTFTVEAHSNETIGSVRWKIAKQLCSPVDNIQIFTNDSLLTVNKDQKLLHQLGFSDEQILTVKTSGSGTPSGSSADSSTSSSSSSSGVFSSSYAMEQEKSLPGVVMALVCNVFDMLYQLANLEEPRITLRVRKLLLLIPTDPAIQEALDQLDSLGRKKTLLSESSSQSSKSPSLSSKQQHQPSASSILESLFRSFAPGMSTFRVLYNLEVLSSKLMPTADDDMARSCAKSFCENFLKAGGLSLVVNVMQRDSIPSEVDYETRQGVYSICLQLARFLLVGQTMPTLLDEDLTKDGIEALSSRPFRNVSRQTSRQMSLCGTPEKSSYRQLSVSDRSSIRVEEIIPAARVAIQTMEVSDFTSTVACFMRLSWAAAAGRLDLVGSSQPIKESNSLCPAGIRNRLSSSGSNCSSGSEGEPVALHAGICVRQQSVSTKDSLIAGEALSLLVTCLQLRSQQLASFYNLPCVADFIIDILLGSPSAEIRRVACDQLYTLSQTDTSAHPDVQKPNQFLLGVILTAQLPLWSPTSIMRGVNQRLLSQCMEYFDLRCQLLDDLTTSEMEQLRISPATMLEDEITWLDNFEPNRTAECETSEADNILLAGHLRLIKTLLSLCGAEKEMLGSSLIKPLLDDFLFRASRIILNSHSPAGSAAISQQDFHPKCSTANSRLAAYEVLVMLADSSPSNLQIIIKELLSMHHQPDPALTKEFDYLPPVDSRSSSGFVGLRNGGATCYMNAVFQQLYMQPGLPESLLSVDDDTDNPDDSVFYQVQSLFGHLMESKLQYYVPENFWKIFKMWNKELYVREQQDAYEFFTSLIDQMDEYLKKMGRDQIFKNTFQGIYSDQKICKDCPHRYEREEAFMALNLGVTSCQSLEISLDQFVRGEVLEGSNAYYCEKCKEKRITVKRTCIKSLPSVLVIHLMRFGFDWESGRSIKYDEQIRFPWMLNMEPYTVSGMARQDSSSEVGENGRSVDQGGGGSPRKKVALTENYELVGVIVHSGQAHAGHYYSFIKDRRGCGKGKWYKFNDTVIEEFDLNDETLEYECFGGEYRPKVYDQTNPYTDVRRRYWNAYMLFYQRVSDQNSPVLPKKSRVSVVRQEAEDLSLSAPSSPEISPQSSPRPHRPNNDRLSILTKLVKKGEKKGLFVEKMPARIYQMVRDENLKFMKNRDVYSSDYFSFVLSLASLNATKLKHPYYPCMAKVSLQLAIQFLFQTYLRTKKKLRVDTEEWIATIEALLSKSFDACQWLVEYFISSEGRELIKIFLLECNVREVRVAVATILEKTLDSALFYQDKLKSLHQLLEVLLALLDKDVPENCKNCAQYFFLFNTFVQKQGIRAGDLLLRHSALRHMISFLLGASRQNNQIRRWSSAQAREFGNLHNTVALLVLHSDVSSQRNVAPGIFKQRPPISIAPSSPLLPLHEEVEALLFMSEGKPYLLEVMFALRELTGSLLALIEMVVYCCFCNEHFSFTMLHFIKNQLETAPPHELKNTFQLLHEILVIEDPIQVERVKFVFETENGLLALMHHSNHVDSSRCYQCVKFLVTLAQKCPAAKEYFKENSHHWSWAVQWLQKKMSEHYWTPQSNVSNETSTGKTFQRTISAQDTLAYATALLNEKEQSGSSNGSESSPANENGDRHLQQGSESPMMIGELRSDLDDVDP

Cc1cccc(N(CCC#N)C(=O)CCl)c1C
inactive: USP19 0.16 | USP22 -0.11 | USP24 -0.0767 | USP25 0.00615 | USP28 -0.253
